Compound activity deposited in PubChem BioAssay by National Center for Advancing Translational Sciences (NCATS).
An excerpt weighted towards active compounds, which were near 3.2% of everything screened.
Tau fil binding = qHTS Assay for Tau Filament Binding; AID 596, 2007; recombinant tau filaments, thioflavin S fluorescence, 15 h; filaments grown with octadecylsulfate alongside compound; Potency, µM (doses to about 57.1 µM), inactives show top-dose activity change, negative = inhibition; 71,000 compounds, 2% hits; Microtubule-associated protein tau (Homo sapiens), P10636;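 also: potency is read from the fitted curve at half-maximal effect; % is scaled to controls: 0 for no effect and ±100 for the full control effect; actives lower thioflavin S fluorescence by blocking filaments or displacing dye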
Target sequence (P10636 whole entry, looked up): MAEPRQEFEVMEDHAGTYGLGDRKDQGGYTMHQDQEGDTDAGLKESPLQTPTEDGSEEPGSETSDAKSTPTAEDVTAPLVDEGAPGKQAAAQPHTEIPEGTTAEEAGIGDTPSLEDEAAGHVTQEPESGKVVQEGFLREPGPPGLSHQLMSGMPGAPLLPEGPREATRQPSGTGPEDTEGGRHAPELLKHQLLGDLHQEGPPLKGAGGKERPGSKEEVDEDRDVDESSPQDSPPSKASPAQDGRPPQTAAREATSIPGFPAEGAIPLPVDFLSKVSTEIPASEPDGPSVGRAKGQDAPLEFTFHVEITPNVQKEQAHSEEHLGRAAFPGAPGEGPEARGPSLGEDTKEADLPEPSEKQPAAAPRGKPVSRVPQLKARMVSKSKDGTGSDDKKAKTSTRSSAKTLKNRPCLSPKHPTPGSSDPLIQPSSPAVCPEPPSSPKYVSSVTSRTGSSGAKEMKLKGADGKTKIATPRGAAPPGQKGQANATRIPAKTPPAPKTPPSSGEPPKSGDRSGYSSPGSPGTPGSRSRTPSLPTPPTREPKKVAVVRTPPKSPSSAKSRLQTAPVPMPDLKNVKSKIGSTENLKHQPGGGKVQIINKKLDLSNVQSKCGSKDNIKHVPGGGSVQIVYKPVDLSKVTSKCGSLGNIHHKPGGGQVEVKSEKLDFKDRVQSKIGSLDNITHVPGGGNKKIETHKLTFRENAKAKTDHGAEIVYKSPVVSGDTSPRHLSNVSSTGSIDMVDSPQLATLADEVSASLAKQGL
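Thioflavine S fluorescence (ex 450, em 510 nm) reports filaments formed from 1 uM human tau plus 30 uM ODS over 15 h at 37 C (10 mM HEPES pH 7.4, 100 mM NaCl, 5 mM DTT); compounds displacing dye or blocking filaments lower signal.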
ERK AVP inh = qHTS Assay for Inhibitors of the ERK Signaling Pathway using a Homogeneous Screening Assay; HEK293-V1b, vasopressin-stimulated pERK AlphaScreen; 72,000 compounds, 0.99% hits; Potency, µM (series often up to 57.5 µM), for the others: top-dose activity, negative = inhibition, usual class: inhibitors; also: potency is read from the fitted curve at half-maximal effect; % is scaled to controls: 0 for no effect and ±100 for the full control effect; nearly all actives have a fitted effect of over 55% in size
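qHTS, compounds titrated on V1b-expressing HEK293 cells. Preincubation 30 min at 37C, vasopressin 25 nM for 5 min, lysis 10 min, bead incubation 5 hr at room temperature.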
p53ts 32C kill = qHTS Screen for Compounds that Selectively Target Cancer Cells with p53 Mutations: Cytotoxicity of p53ts Cells at the Permissive Temperature; H1299-p53A138V at 32C, ATP luminescence viability, 24 h; Potency, µM (titrated, usually from 46.1 µM), inactives show at the highest dose activity change, negative = cytotoxicity, usual class: cytotoxic; 130,000 compounds, 0.93% hits; AID 924, 2007;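 also: potency is read from the fitted curve at half-maximal effect; 0% = DMSO and -100% = full killing by reference compound; nearly all actives have a fitted effect of over 55% in size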
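Cells: H1299 p53ts (A138V), 600/well, pre-incubated 16–30 h at 37C. Cpd up to 46 uM, 24 h, 32C. Readout: ATPlite luminescence, 20 min RT. Normalization: DMSO vs tamoxifen 100 uM. AC50 by Hill equation.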
DNA Pol III inh = qHTS Assay for Inhibitors of DNA Polymerase III Holoenzyme System. Potency, µM (highest dose often 57.1 µM), for the others: top-dose activity change, negative = inhibition. 71,000 compounds, 0.25% hits. reconstituted DNA polymerase III holoenzyme replication, biochemical; also: potency is read from the fitted curve at half-maximal effect; % is scaled to controls: 0 for no effect and ±100 for the full control effect
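Reconstituted *E. coli* holoenzyme (0.35 nM Pol III, 1 nM beta, 154 nM SSB, 2 nM primase) was preincubated with compound for 15 min at RT. Synthesis on 1.4 nM ssM13Gori ran 35 min, then was stopped with PicoGreen/EDTA and read as dsDNA fluorescence.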
p53ts 39C kill = qHTS Screen for Compounds that Selectively Target Cancer Cells with p53 Mutations: Cytotoxicity of p53ts Cells at the Nonpermissive Temperature; H1299-p53A138V viability at 39C, ATP luminescence, 24 h; AID 902, 2007; 130,000 compounds, 1.5% hits; Potency, µM (top dose mostly 46.1 µM), for inactives: top-dose activity change, negative = cell killing, hits mostly cytotoxic; also: potency is read from the fitted curve at half-maximal effect; % is scaled to controls: 0 for no effect and ±100 for the full control effect; nearly all actives have a fitted effect of over 55% in size
TsaE inh = qHTS Assay for Inhibitors of YjeE; tRNA threonylcarbamoyladenosine biosynthesis protein TsaE (Escherichia coli (strain …; purified YjeE enzyme, qHTS inhibition assay; Potency, µM; 71,000 compounds, 0.05% hits; AID 605, 2007
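Fluorescence polarization of a BODIPY Texas Red–ADP probe (2 uM) bound to purified YjeE (10 uM) was read after 15 min room-temperature incubation with compounds. Loss of polarization marks inhibitors; ADP serves as titrated control.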
Numbers without * were called inactive; i = inactive; ? = inconclusive; . = no result shown; ! = not active in a repeat; [ ] = dose if it differs, or a comment. Calls follow the shape of the dose curve; as a rule, active = well fitted curve in the direction sought with a large enough effect; inconclusive = small, poorly fitted or top-dose-only effect, or another doubt; inactive = no such curve, though single readings can be large; an effect the other way counts as inactive or inconclusive.

SMILES | Tau fil binding | ERK AVP inh | p53ts 32C kill | DNA Pol III inh | p53ts 39C kill | TsaE inh
COc1ccc2[nH]cc(CCNc3ccnc(-c4ccccc4Cl)n3)c2c1 | -10% | 40µM* | -27% | 3% | -11% | i
COc1cc(C(=O)OCC(=O)c2cc(C)n(C)c2C)cc(OC)c1OC | 5% | ? | 3% | 0% | -6% | i
c1ccsc1 | -8% | 1% | 2%[1.84 µM] | -2% | 5% | i
CC(C)(C)c1ccc(C(=O)Nc2ccc(C(=O)OCc3cc(=O)n4ccsc4n3)cc2)cc1 | . | . | 16µM* | . | 16µM* | .
CC(C)c1ccc2c(c1)CCC1C(C)(C(N)=O)CCCC21C (stereo not given) | . | -8% | -2% | . | -2% | .
COc1ccc(C(CC(=O)Nc2ccc(F)c(Cl)c2)N2Cc3ccccc3C2=O)cc1OC (stereo not given) | . | . | 1% | . | -12% | .
COC(=O)NC(CC(C)=O)c1cccs1 (stereo not given) | . | 12%[11.5 µM] | 6%[9.22 µM] | . | 5%[9.22 µM] | .
COc1ccc(-c2noc(-c3ccc(N4CCN(c5ccccc5)CC4)c([N+](=O)[O-])c3)n2)cc1 | . | . | -8% | . | -5% | .
Oc1ccccc1-c1nc(-c2cccs2)c(-c2cccs2)[nH]1 | . | . | ? | . | 25µM* | .
COc1ccc(Cn2c(-c3ccc(OC)cc3)nc3ccccc32)cc1 | . | . | 7% | . | 1% | .
CCOc1ccc2nc(C)cc(Nc3ccccc3OCC)c2c1 | . | . | -30% | . | 7.9µM* | .
O=C(CC(c1ccccc1)c1cc(Br)ccc1O)NCC1(c2ccccc2)CCCC1 (stereo not given) | . | . | ? | . | 10µM* | .
Clc1ccc2[nH]c3c(NCC4CCCO4)ncnc3c2c1 (stereo not given) | -4% | 25µM* | -6% | -5% | ? | i
COc1ccc(C(=O)c2ccccc2O)c(O)c1 | -2%[25.6 µM] | 7% | 12% | -3%[25.6 µM] | -3% | i
CN1CCc2cccc3c2[C@@H]1Cc1ccc(O)c(O)c1-3 | ? | ? | 32µM*! | -5% | 10µM*! | i
Cc1oc(-c2ccccc2Cl)nc1CSc1nncn2c1cc1occc12 | . | . | 9% | . | ? | .
O=C(c1ccccc1)c1ccc(OCC(O)CNC2CCCc3ccccc32)cc1 (stereo not given) | . | . | . | . | -17% | .
Cc1cc(NC(=O)Nc2ccc(N(C)C)cc2)c2cc(F)cc(F)c2n1 | 32µM* | ? | -6% | 0% | -18% | i
CCCSc1ncc(Cl)c(C(=O)N(Cc2ccccc2)c2ccc(OC)cc2)n1 | . | . | 6% | . | -8% | .
COc1cccc(NC(=O)CNC(C)CCC(C)C)c1 (stereo not given) | 20µM* | 2% | -6% | -8% | -16% | i
CCOc1ccc(C2C(C#N)=C(N)SC(N)=C2C#N)c(OCC)c1 | 63% | ? | 33% | 2% | 27% | i
CCOC(=O)C1CCN(C(=O)c2cc3ccc4cccnc4c3[nH]2)CC1 | . | . | -4% | . | -24% | .
Cc1nc2ccc(NC(=O)Cc3cccs3)cc2s1 | -14% | -17% | 16µM* | 0% | 10µM* | i
COCCn1c(C)cc(C(=O)COC(=O)c2c(C)nn(Cc3ccccc3)c2C)c1C | 11% | ? | 7% | -4% | 11% | i
Cc1cnc(CNc2ccnc(-c3cccc(NS(C)(=O)=O)c3)n2)cn1 | -10% | -5% | 5% | -7% | -6% | i
SMILES | Tau fil binding | ERK AVP inh | p53ts 32C kill | DNA Pol III inh | p53ts 39C kill | TsaE inh
N#CC1=C(N)N(c2ccccc2)C2=C(C(=O)CCC2)C1c1cccs1 (stereo not given) | 20µM* | ? | 8% | -6% | 10% | i
O=C1C(SCCO)=C(SCCO)C(=O)c2ccccc21 | 5µM*! | 16µM* | 0.63µM* | 32µM*! | 0.79µM* | i
Cc1cccc(CSc2ncc(Cl)c(C(=O)Nc3nc4ccc(F)cc4s3)n2)c1 | . | . | 15% | . | -25% | .
O=C1Nc2ccc(S(=O)(=O)N3CCCCCC3)c3cccc1c23 | 25µM* | . | -1% | -3% | 17% | i
COc1ccc(C(=O)NC(=O)Nc2cc(C)ccn2)cc1 | 9% | 4% | 1.3µM* | -5% | 1.3µM* | i
Oc1cccc(/C=N/c2c(-c3ccco3)nc3ccccn23)c1 | . | . | ? | . | 13µM* | .
COc1ccc(C(=O)c2oc3ccccc3c2N)cc1 | 13µM* | -9% | -10% | 0% | -14% | i
CN(C)CCCCNC(=O)c1ccc(-n2c(=O)c(=O)[nH]c3ccccc32)cc1 | . | . | -10% | . | -7% | .
Cc1nc2c(C(=O)NCCc3ccc(Cl)cc3)cnn2c(C)c1Cc1ccc(F)cc1 | . | . | 30% | . | ? | .
CC(C)OCc1cc(CN2CCN(c3ccccc3)CC2)c(O)c2ncccc12 | . | . | -11% | . | -20% | .
COc1ccc(/C=C/C(=O)Nc2ccccc2C(=O)O)cc1OC | . | 39% | ? | . | 13µM* | .
COc1ccc(/C=C/C(=O)c2cccs2)cc1OC | . | ? | 13µM* | . | 16µM* | .
CCOC(=O)c1ccc(NC(=O)CC2NCCNC2=O)cc1 (stereo not given) | . | . | -4% | . | -6% | .
CN(C(=O)c1ccccc1)c1nc2ccccc2s1 | 6% | -2% | 10µM* | 2% | 13µM* | i
COc1ccc(-c2noc(CN(C(=O)C(C)Oc3ccc(C)cc3)C(C)C)n2)cc1 (stereo not given) | . | . | 3% | . | -26% | .
Cc1cc(N2CCN(C)CC2)nc2ccc(NC(=O)Nc3ccc(F)cc3F)cc12 | . | . | -15% | . | ? | .
O=C(O)c1cccc(-n2cccc2/C=N/O)c1 | 0% | 33% | 10% | 16µM* | 1% | i
COc1ccc2c(c1OC)C(=O)N(c1cccc(C)c1)C2 | 4% | -20% | 7.9µM* | -6% | 5µM* | i
CCn1c(C)cc(=S)c2ccccc21 | 5µM* | 24% | -9% | -7% | -14% | i
CCOC(=O)CC(NC(=O)c1cc2c(=O)n3cccc(C)c3nc2s1)c1ccc(OCC)c(OC)c1 (stereo not given) | . | . | 4% | . | -15% | .
O=C(/C=C/c1ccccc1)c1cccs1 | . | 139% | 32µM* | . | -81% | .
CC(=O)Nc1ccccc1OCC(=O)c1cc(C)n(Cc2cccs2)c1C | 31% | 15% | -20% | 11% | -18% | i
COC(=O)CSc1nc2c(c(-c3ccco3)c1C#N)CCCC2 | 16µM* | -11% | 3% | 0% | -4% | i
COc1cc2c(cc1OC)-c1cc(N3CCCCCC3)nc(=O)n1CC2 | 33% | ? | 2% | -7% | 3% | i
Cc1nc2sc(C(=O)O)c(N)c2c2c1COC(C)(C)C2 | 5% | -6% | 6% | -2% | 8% | i
Nc1nnc(SCc2ccc(F)cc2Cl)s1 | 20µM* | -20% | 13% | -6% | 6% | i
